About 83,000 compounds went through this panel and 20% of them were active in at least one assay; those are over-represented in the sample as a whole.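 Treatment: one concentration, 48 hours, 96-well format. Scoring: percent growth, with anything below 10 considered active.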 Calls of active or inactive are those of the source.

One test concerns CCRF-CEM leukemia. Kind of test: NCI-60 one-dose screen, 48 h (100 = growth as untreated, 0 = no growth, -100 = all killed). To be noted: 10 µM unless noted.
`O=C(Nc1ccc(F)cc1)Nc1ccc(CCO)cc1`: the growth is 107% (inactive).
Regarding `C[C@@H]1CC[C@@H]2[C@@H]1[C@H](OC(=O)/C=C/c1ccccc1)[C@]1(C3CCCCC3)C[C@@H](OC(=O)CO)[C@@]2(C)O1`, the growth is 62.8% (inactive).
On the same count and under the same terms, for `O=C1Nc2ccccc2/C1=C/C(=N/c1nnc(-c2ccccc2)s1)c1ccccc1` the value was -45% (active).
`CCCCCCCCOC(=O)CC[C@@H](C)[C@H]1CC[C@H]2[C@@H]3[C@H](OC(=O)CCN)C[C@@H]4C[C@H](OC(=O)CCN)CC[C@]4(C)[C@H]3C[C@H](OC(=O)CCN)[C@]12C`: the growth was -37.5% (active).

For another test, the system named is MOLT-4 leukemia. The test is described as above. Particulars: 10 µM unless noted.
Consider `Nc1cc2nc3ccccc3sc-2cc1=O`, for which the growth is 61.4% (inactive).
As for `Cc1noc(C)c1-c1cc(O)cc(C(O)c2ccccc2)c1` (stereo not drawn), the growth was 58.8% (inactive).
As to `CCCCCC(=O)N(CCCC)CCCC`, the growth was 105% (inactive).
On to `COc1ccc(/C=N\NC(=O)c2ccncc2)cc1O`, for which the growth is 95.6% (inactive).
Consider `O=C(Cn1cc(CN2C(=O)c3ccccc3S2(=O)=O)nn1)Nc1ccc([N+](=O)[O-])cc1Cl`, for which the growth was 96.5% (inactive).
On to `Oc1ccc(Nc2nccc(-c3ccc4ccccc4c3)n2)cc1`, for which the growth was 14.8% (inactive).
For `O=C1C=CC(=O)c2c1nc1n2CCCC1`, the growth was 90.3% (inactive).
In the case of `Cc1cc(Nc2nc(N3CCOCC3)nc3ccccc23)n[nH]1`, the growth was 58.4% (inactive).
Consider `Cc1ccc(C2CC3c4ccccc4C2C2CCCCN32)cc1` (stereo not drawn), for which the growth is 94.8% (inactive).
As for `Cc1csc2ccc(Cl)cc12`, the growth is 112% (inactive).
On to `O=S(=O)(Nc1ccc(F)c(Cl)c1)c1ccc(-c2cnc(C3CC3)o2)cc1`, for which the growth was 29.5% (inactive).
On to `CC#Cc1nc2ccccc2c(=O)[nH]1`, for which the growth is 19.3% (inactive).
As to `C[C@H](CCC(=O)O)[C@H]1CC[C@H]2[C@@H]3CC[C@@H]4/C(=C\c5ccco5)C(=O)/C(=C\c5ccco5)C[C@]4(C)[C@H]3CC[C@]12C`, the growth is 0.809% (active).
On to `Cc1cc(Nc2nc(-c3cccnc3)nc3ccccc23)n[nH]1`, for which the growth was 89.5% (inactive).
For the compound `COc1cc(OC)c(/C=C/c2cc[n+](C)c3ccccc23)c(OC)c1`, the growth was 3.59% (active).
Still for that read-out and setting: for `CCCCCCCCCCCCCCCC[N+]1(CC)CCCC1` the value was -67.3% (active); for `CC(=O)OCC(=O)C1CCC=CC1OC(C)=O` (stereo not drawn), 95.9% (inactive); for `COC1C/C(=N\O)C2OC(c3ccccc3)OCC2O1` (stereo not drawn), 97.6% (inactive).
For the compound `CC[C@H](Nc1nc(N)nc(C)c1C#N)c1nc2cccc(NCc3ccc(C(=O)NO)cc3)c2c(=O)n1-c1ccccc1`, the growth is 0.225% (active).
Regarding `Cc1nn(-c2ccccc2)c2nc(C)n(-c3ccc(Br)cc3)c(=O)c12`, the growth is 19.8% (inactive).
As to `Cc1ccc2c(NCCCN(C)C)c3c(C)nn(C)c3nc2c1`, the growth is 10.7% (inactive).
Regarding `NC(CC(=O)O)C(=O)OCc1ccccc1` (stereo not drawn), the growth was 103% (inactive).
On to `NCCN1CCN(c2nccc(-c3ccc4ccccc4c3)n2)CC1`, for which the growth was 22.1% (inactive).
The same measure, in the same setting: to `Nc1ccc(Nc2nccc(-c3ccc4ccccc4c3)n2)cc1` belongs 20.2% (inactive); to `CCCNc1nc(SC)nc(-c2cccc(N)c2)c1C#N`, 101% (inactive); to `CN(C)CCOc1ccc(-c2nc3ccc(-c4nc5ccc(N6CCN(C)CC6)cc5[nH]4)cc3[nH]2)cc1`, 92% (inactive).
With `CCCCCCCCCCCCN1CCCC(C)C1` (stereo not drawn), the growth is 63.9% (inactive).
Regarding `COc1ccc(-c2nc(Nc3cc(C)[nH]n3)c3ccccc3n2)cc1`, the growth is 69.8% (inactive).
Turning to `CN[C@@]12CC3(C=CC(=O)C=C3)O[C@]1(Cc1ccc(OC)cc1)N(C)C(=O)N2`, the growth was 73% (inactive).
As for `COc1cc2cc(COc3nccc(-c4ccc(Cl)cc4)n3)c(=O)[nH]c2cc1OC`, the growth is 42.1% (inactive).
Turning to `Cc1ccc(S(=O)(=O)N(CCc2ccc(Cl)cc2)S(=O)(=O)c2ccc(C)cc2)cc1`, the growth is 66.5% (inactive).
Still for that read-out and setting: to `CC[C@H](Nc1cc(C)nc(N)n1)c1nc2cccc(NCc3ccc(C(=O)NO)cc3)c2c(=O)n1-c1ccccc1` belongs -9.86% (active).
`CN1CCCCC1CCN1c2ccccc2Sc2ccc(Br)cc21` (stereo not drawn): the growth is 30.3% (inactive).
Turning to `O=C1Nc2ccc(Br)cc2C12CC(c1ccccc1)=NN2` (stereo not drawn), the growth is 36.3% (inactive).
In the case of `O=C(N/N=C/c1ccc(O)cc1O)c1cccnc1`, the growth was 3.3% (active).
On to `O=C(Nc1ccc(F)cc1)Nc1ccc(CCO)cc1`, for which the growth was 102% (inactive).
Consider `C[C@@H]1CC[C@@H]2[C@@H]1[C@H](OC(=O)/C=C/c1ccccc1)[C@]1(C3CCCCC3)C[C@@H](OC(=O)CO)[C@@]2(C)O1`, for which the growth was 61.6% (inactive).
Consider `O=C1Nc2ccccc2/C1=C/C(=N/c1nnc(-c2ccccc2)s1)c1ccccc1`, for which the growth was -24.2% (active).
With `CCCCCCCCOC(=O)CC[C@@H](C)[C@H]1CC[C@H]2[C@@H]3[C@H](OC(=O)CCN)C[C@@H]4C[C@H](OC(=O)CCN)CC[C@]4(C)[C@H]3C[C@H](OC(=O)CCN)[C@]12C`, the growth is 26.1% (inactive).
